Reference: PubChem BioAssay AID743171 (National Center for Advancing Translational Sciences (NCATS), 2013)
“And” between values parts separate entries of the source, which are not always exact repeats. Equal values may be shown once. Inconclusive results are not listed. The source made the active and inactive calls. The call rests on the fitted dose curve; in most records, active means well fitted inhibition curve with a large enough effect; inconclusive means small, poorly fitted or top-dose-only effect; inactive means flat fitted curve, though single readings scatter.

The compounds below were run against 15-hydroxyprostaglandin dehydrogenase [NAD(+)] (Homo sapiens) (UniProt P15428) (assay: Extended Characterization of HPGD Inhibitors: Activity in Primary Assay (HPGD)). Conditions: recombinant HPGD, NADH fluorescence, PGE2 substrate; series mostly up to 57.1 µM.
15-hydroxyprostaglandin dehydrogenase [NAD(+)] (Homo sapiens), sequence (P15428 whole entry, looked up): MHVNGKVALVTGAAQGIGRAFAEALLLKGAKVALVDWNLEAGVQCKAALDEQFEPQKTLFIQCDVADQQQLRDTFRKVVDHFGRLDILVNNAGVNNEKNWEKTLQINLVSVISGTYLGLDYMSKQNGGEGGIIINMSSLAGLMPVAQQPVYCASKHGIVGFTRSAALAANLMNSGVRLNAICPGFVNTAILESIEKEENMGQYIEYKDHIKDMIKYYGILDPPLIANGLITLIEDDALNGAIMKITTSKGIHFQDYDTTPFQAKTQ
Excerpt: The central role of HPGD is to inactivate prostaglandins such as prostaglandin E2 (PGE2) or prostaglandin D2 (PGD2). These prostaglandins are involved in a number of processes, including inflammation, differentiation, and cellular signaling, which makes HPGD an important target for pharmacological intervention. Inhibition of 15-PGDH (HPGD) activity was screened by utilizing prostaglandin as an electron donor and NAD+ as an electron acceptor/cofactor. An increase in the fluorescence intensity due to conversion of NAD+ to NADH was used to measure the enzyme activity. All compounds were screened using a qHTS approach, where compounds are assayed using at least seven concentrations to generate concentration-response curves for every compound. Briefly, qHTS uses an inter-plate dilution method where the first plate contains the highest concentration of a set of compounds in DMSO, while subsequent plates contain the same compounds in the same well locations, but at successive lower concentrations. NIH Chemical Genomics Center [NCGC] NIH Molecular Libraries Probe Centers Network [MLPCN] MLPCN Grant: MH084681 Assay Submitter (PI): Structural Genomics Consortium
Three uL of enzyme (20 nM final concentration) were dispensed to 1536-well Greiner black solid bottom plates. Compounds (23 nL) were transferred via Kalypsys PinTool. The plates were incubated for 15 min at room temperature, and then 1 uL of substrate/cofactor solution (Substrate/cofactor solution: 1 mM NAD+ and 30 uM prostaglandin (Sigma, prostaglandin E2, #P5640)) were added to start the reaction. The plates were immediately transferred to and read 4 times every 30 seconds on a ViewLux High-throughput CCD imager (Perkin-Elmer) using 340 nm excitation and 450 nm emission fluorescence protocol. The fluorescence intensity difference between the last and the first time points, normalized against controls, was used to compute reaction progress.
With `Cc1cc(-c2nnc3n2CCCCCC3)c(C)n1-c1ccccc1` the Potency was 242 nM (active). In the case of `Cc1cccc(-n2cnc3cc(C(=O)N4CC(C)CC(C)C4)ccc32)c1` (stereo not given), the Potency is reported as 271 nM (active). With `CC(C)(C)c1cccc(-n2cnc3cc(C(=O)N4CCCCC4)ccc32)c1` the Potency was 171 nM (active). In the case of `CCOC(=O)c1ccc(-n2cnc3cc(C(=O)N4CCCCC4)ccc32)cc1`, the Potency is reported as 13.6 nM (active). With `Cc1cc(-c2nnc3n2CCCCC3)c(C)n1-c1ccccc1` the Potency was 121 nM (active) and 54.1 nM (active) and 68.1 nM (active). For `Cc1cccc(-n2cnc3cc(C(=O)N4CCCC(c5ccccc5)C4)ccc32)c1` (stereo not given), the Potency was 429 nM (active). In the case of `Cc1ccccc1CSc1nc2ncc(Br)cc2[nH]1`, the Potency is reported as 76.4 nM (active). `Cc1cccc(-n2cnc3cc(C(=O)N4CCC(N5CCOCC5)CC4)ccc32)c1` was tested, and the Potency was “inactive”. In the case of `N#Cc1cccc(CSc2nc3ncc(Br)cc3[nH]2)c1`, the Potency is reported as 136 nM (active). For `Cc1cccc(-n2cnc3cc(C(=O)N4CCCC(C(C)C)C4)ccc32)c1` (stereo not given), the Potency was 48.2 nM (active). With `CC(C)(C)c1ccc(-n2cnc3cc(C(=O)N4CCCCC4)ccc32)cc1` the Potency was 54.1 nM (active). For `CC(C)(C)n1cnc2cc(C(=O)N3CCCCC3)ccc21`, the Potency was 34.1 nM (active). In the case of `CCOC(=O)c1ccc(-n2c(C)cc(-c3nnc4n3CCCCC4)c2C)cc1`, the Potency is reported as 38.3 nM (active). In the case of `Cc1cccc(-n2cnc3cc(C(=O)N4CCC(Br)CC4)ccc32)c1`, the Potency is reported as 76.4 nM (active). For `Cc1cccc(-n2cnc3cc(C(=O)N4CCN(C)CC4)ccc32)c1`, the Potency was 2710 nM (active). In the case of `Cc1cc(-c2nnc3n2CCCCC3)c(C)n1-c1ccc(F)cc1`, the Potency is reported as 121 nM (active). In the case of `Cc1cccc(-n2cnc3cc(C(=O)N4CCC(C(F)(F)F)CC4)ccc32)c1`, the Potency is reported as 1520 nM (active). `Brc1cnc2nc(SCc3ccccn3)[nH]c2c1` was tested, and the Potency was 3410 nM (active). `Cc1ccc(-n2cnc3cc(C(=O)N4CCCCC4)ccc32)cc1` was tested, and the Potency was 19.2 nM (active). In the case of `O=C(c1ccc2c(c1)ncn2-c1cccc(C(F)(F)F)c1)N1CCCCC1`, the Potency is reported as 48.2 nM (active). With `O=C(c1ccc2c(c1)ncn2-c1ccc(C(F)(F)F)cc1)N1CCCCC1` the Potency was 85.7 nM (active). In the case of `Cc1cc(-c2nnc3n2CCCCC3)c(C)n1-c1ccc(Cl)c(Cl)c1`, the Potency is reported as 21.5 nM (active). In the case of `Cc1cc(-c2nnc3n2CCCCC3)c(C)n1-c1cccc(C#N)c1`, the Potency is reported as 76.4 nM (active). For `Brc1cnc2nc(SCc3ccccc3)[nH]c2c1`, the Potency was 8570 nM (active). In the case of `N#Cc1ccc(CSc2nc3ncc(Br)cc3[nH]2)cc1`, the Potency is reported as 482 nM (active). With `Brc1cnc2nc(SCc3cccnc3)[nH]c2c1` the Potency was 1360 nM (active). For `Cc1cc(-c2nnc3n2CCCCC3)c(C)n1-c1ccc([N+](=O)[O-])cc1`, the Potency was 108 nM (active). For `N#Cc1ccccc1CCc1nc2ncc(Br)cc2[nH]1`, the Potency was 19200 nM (active). With `Cc1cc(-c2nnc3n2CCCCC3)c(C)n1-c1ccc(C#N)cc1` the Potency was 96.1 nM (active). For `Cc1cc(-c2nnc3n2CCCC3)c(C)n1-c1ccccc1`, the Potency was 192 nM (active). For `CCCCNC(=O)c1ccc2c(c1)ncn2-c1cccc(C)c1`, the Potency was 1360 nM (active). With `O=[N+]([O-])c1ccccc1CSc1nc2ncc(Br)cc2[nH]1` the Potency was 96.1 nM (active). `Cc1cc(-c2nnc3n2CCCCC3)c(C)n1-c1ccc(C(F)(F)F)cc1` was tested, and the Potency was 68.1 nM (active). For `Clc1ccccc1CSc1nc2ncc(Br)cc2[nH]1`, the Potency was 54.1 nM (active). For `Cc1cccc(-n2cnc3cc(C(=O)N4CCCC(C)(C)C4)ccc32)c1`, the Potency was 68.1 nM (active). For `Cc1ccc(-n2c(C)cc(-c3nnc4n3CCCCC4)c2C)cc1`, the Potency was 34.1 nM (active). For `Clc1cccc(CSc2nc3ncc(Br)cc3[nH]2)c1`, the Potency was 242 nM (active). With `Brc1cnc2nc(SCc3ccncc3)[nH]c2c1` the Potency was 1520 nM (active). In the case of `Cc1cccc(-n2cnc3cc(C(=O)N4CCCCCC4)ccc32)c1`, the Potency is reported as 27.1 nM (active). For `Cc1cc(-c2nnc3n2CCC3)c(C)n1-c1ccccc1`, the Potency was 3040 nM (active).
